Test systems include SK-MEL-2 melanoma; EKVX NSCLC; SN12C renal; UO-31 renal; TK-10 renal; ACHN renal; CAKI-1 renal; A498 renal; CCRF-CEM leukemia; MOLT-4 leukemia; RPMI-8226 leukemia; OVCAR-8 ovarian; OVCAR-5 ovarian; OVCAR-4 ovarian; SK-OV-3 ovarian; IGROV1 ovarian; OVCAR-3 ovarian; HS 578T breast; NCI/ADR-RES ovarian.
Holding throughout (test): NCI-60 one-dose screen, 48 h (100 = growth as untreated, 0 = no growth, -100 = all killed)
Details in all cases: 10 µM unless noted

The panel holds about 83,000 compounds, 20% with a hit somewhere; the sample as a whole holds those more often.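 Percent growth is the endpoint: 0 to 100 indicates growth inhibition (40 means 60% inhibition), 0 means no net growth, and negative values indicate cell death.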 A number with no mark means an inactive call. The source made the active and inactive calls. How the source made its calls: active means growth percent below 10; inactive means the rest.

As for `Cc1ccc(/C=C2\Oc3ccc(O)c(O)c3C2=O)cc1`, the growth is 87.6% with SK-MEL-2 melanoma; 19.7% in the assay with EKVX NSCLC; 62.8% with SN12C renal; 13.5% in the assay with UO-31 renal; 98% with TK-10 renal; 29.1% in the assay on ACHN renal. For the same compound, the growth is 34.4% in the assay with CAKI-1 renal; 70.2% in the assay on A498 renal; 15.6% with CCRF-CEM leukemia; 29.6% in the assay on MOLT-4 leukemia; 51.1% in the assay with RPMI-8226 leukemia; 44.5% in the assay with OVCAR-8 ovarian. The growth was 68.5% with OVCAR-5 ovarian; 43.7% in the assay with OVCAR-4 ovarian; 63.6% in the assay on SK-OV-3 ovarian; 38.1% in the assay with IGROV1 ovarian; 11.7% in the assay on OVCAR-3 ovarian; 62.5% in the assay on HS 578T breast. Besides, in the assay with NCI/ADR-RES ovarian, the growth is 45.1%.
In the case of `CN1C(=O)N(C)C2Nn3c(s/c(=C\c4ccccc4)c3=O)=NC21` (centres undefined), the growth in the assay with SK-MEL-2 melanoma was 109%; in the assay on EKVX NSCLC it was 96.5%; with SN12C renal it was 95.6%; in the assay on UO-31 renal, 81.8%; in the assay on TK-10 renal, 115%; with ACHN renal, 97.8%. Besides, the growth in the assay on CAKI-1 renal was 82.7%; in the assay with A498 renal, 68%; with CCRF-CEM leukemia, 99.5%; with MOLT-4 leukemia it was 109%; in the assay with RPMI-8226 leukemia, 101%; with OVCAR-8 ovarian, 96%. Besides, the growth in the assay on OVCAR-5 ovarian is 100%; in the assay with OVCAR-4 ovarian, 101%; in the assay on SK-OV-3 ovarian, 100%; in the assay with IGROV1 ovarian it was 100%; in the assay with OVCAR-3 ovarian, 100%; with HS 578T breast, 96.2%.
Take `COc1ccc(OC)c(/C=C/C(=O)N/N=C/c2ccc(Cl)cc2)c1`: the growth in the assay on SK-MEL-2 melanoma was 22.3%; with EKVX NSCLC, 43.1%; in the assay on SN12C renal, 46.2%; in the assay with UO-31 renal, 30.1%; with TK-10 renal, 51%; in the assay with ACHN renal it was 48.4%. Besides, the growth in the assay on CAKI-1 renal is 41.8%; in the assay on A498 renal, 12.5%; in the assay on CCRF-CEM leukemia, 13.7%; in the assay with MOLT-4 leukemia, 26.3%; in the assay on RPMI-8226 leukemia it was 21.3%; in the assay with OVCAR-8 ovarian it was 21%. Besides, the growth with OVCAR-5 ovarian was 28.4%; in the assay with OVCAR-4 ovarian, 40.2%; in the assay on SK-OV-3 ovarian, -4.93% (active); in the assay with IGROV1 ovarian it was 17.9%; in the assay with OVCAR-3 ovarian it was -43.4% (active); in the assay on HS 578T breast, -1.72% (active).
`Clc1ccc(C(/C=C/c2sc(Cl)nc2Cl)=N/Nc2cc(Cl)cc(Cl)c2)cc1`: the growth in the assay with SK-MEL-2 melanoma is 106%; in the assay on EKVX NSCLC it was 103%; in the assay with SN12C renal it was 100%; with UO-31 renal, 83%; in the assay with TK-10 renal, 119%; in the assay on ACHN renal, 102%. The growth with CAKI-1 renal is 98.2%; in the assay on A498 renal, 101%; in the assay with CCRF-CEM leukemia, 94.5%; in the assay with MOLT-4 leukemia, 96.6%; in the assay on RPMI-8226 leukemia, 98.1%; with OVCAR-8 ovarian, 104%. Moreover, the growth with OVCAR-5 ovarian was 104%; in the assay on OVCAR-4 ovarian, 100%; with SK-OV-3 ovarian, 98.9%; in the assay on IGROV1 ovarian it was 89.7%; in the assay on OVCAR-3 ovarian it was 103%; in the assay with HS 578T breast it was 98.3%. Also, the growth in the assay with NCI/ADR-RES ovarian was 104%.
In the case of `Cc1oc2nc[nH]c(=O)c2c1C(=O)/C=C/c1ccc(Br)cc1`, the growth in the assay on SK-MEL-2 melanoma is 11.9%; in the assay with EKVX NSCLC, 19.7%; in the assay with SN12C renal, 1.76% (active); with UO-31 renal, 19.4%; in the assay with TK-10 renal it was 40.9%; in the assay on ACHN renal, 1.43% (active). The growth was 28.4% with CAKI-1 renal; 23.7% in the assay on A498 renal; 6.65% (active) in the assay with CCRF-CEM leukemia; 8.42% (active) in the assay with MOLT-4 leukemia; -3.59% (active) in the assay on RPMI-8226 leukemia; 7.33% (active) with OVCAR-8 ovarian. The growth in the assay on OVCAR-5 ovarian was 22.3%; in the assay on OVCAR-4 ovarian, 36%; in the assay on SK-OV-3 ovarian, 31.5%; in the assay with IGROV1 ovarian it was 8.79% (active); with OVCAR-3 ovarian it was -10.9% (active); in the assay on HS 578T breast it was 24.3%. The growth in the assay with NCI/ADR-RES ovarian was -30.5% (active).
`COc1ccc(-c2cc3c4c(nc5ccccc5c4c2)CC(c2cc(OC)c(OC)c(OC)c2)O3)cc1` (centres undefined): the growth in the assay on SK-MEL-2 melanoma is 66.3%; with EKVX NSCLC, 65%; with SN12C renal, 32.3%; in the assay with UO-31 renal, -26.3% (active); in the assay with TK-10 renal, 7.8% (active); in the assay on ACHN renal, -46% (active). For the same compound, the growth with CAKI-1 renal is 1.26% (active); with A498 renal, 70.4%; with CCRF-CEM leukemia it was 99.1%; in the assay with MOLT-4 leukemia, 102%; with RPMI-8226 leukemia, 25.1%; in the assay on OVCAR-8 ovarian, 32%. Also, the growth in the assay on OVCAR-5 ovarian is 18.4%; in the assay on OVCAR-4 ovarian, -9.24% (active); with SK-OV-3 ovarian, 20.2%; in the assay with IGROV1 ovarian, 52.5%; with OVCAR-3 ovarian, 41.9%; in the assay on HS 578T breast it was 13.2%. In the assay on NCI/ADR-RES ovarian, the growth is 41.4%.
Take `S=C(c1cccs1)N1CCN(c2cccc(Cl)c2)CC1`: the growth in the assay on SK-MEL-2 melanoma is 99%; in the assay with EKVX NSCLC it was 115%; in the assay with SN12C renal, 101%; in the assay with UO-31 renal it was 88.8%; with TK-10 renal, 101%; in the assay on ACHN renal it was 100%. The growth in the assay on CAKI-1 renal is 92.4%; with A498 renal, 96.7%; in the assay on CCRF-CEM leukemia it was 87.9%; in the assay on MOLT-4 leukemia it was 92.5%; with RPMI-8226 leukemia, 86.3%; with OVCAR-8 ovarian, 104%. For the same compound, the growth in the assay on OVCAR-5 ovarian was 97.2%; in the assay on OVCAR-4 ovarian, 101%; in the assay on SK-OV-3 ovarian, 107%; in the assay on IGROV1 ovarian, 89.9%; in the assay with OVCAR-3 ovarian, 106%; in the assay with HS 578T breast, 120%.
As for `N#Cc1c(Nc2cccc(Cl)c2)sc(C(=O)c2cc3cc(Cl)ccc3o2)c1N`, the growth in the assay with SK-MEL-2 melanoma is 71.4%; in the assay with EKVX NSCLC, 158%; with SN12C renal it was 81.3%; in the assay on UO-31 renal it was 81%; in the assay on TK-10 renal it was 127%; in the assay with ACHN renal, 112%. Besides, the growth was 151% in the assay with CAKI-1 renal; 128% with A498 renal; 52.8% in the assay with CCRF-CEM leukemia; 66.6% in the assay with MOLT-4 leukemia; 56.8% in the assay with RPMI-8226 leukemia; 67.4% in the assay on OVCAR-8 ovarian. The growth is 86.4% with OVCAR-5 ovarian; 92.5% in the assay on OVCAR-4 ovarian; 97.9% with SK-OV-3 ovarian; -8.05% (active) with IGROV1 ovarian; 111% in the assay on OVCAR-3 ovarian; 105% in the assay with HS 578T breast. The growth in the assay with NCI/ADR-RES ovarian is 84.3%.

The values are drawn from PubChem BioAssay (NCI).
